The results in this text go back to PubChem BioAssay (NCATS).

Assay [1] in a line: qHTS to identify inhibitors of the type 1 interferon - major histocompatibility complex class I in skeletal muscle: primary screen against the NCATS LOPAC collection (AID 1347405).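 Also: human myoblasts with HiBiT tag on endogenous HLA-B stimulated by IFN-beta; lytic HiBiT luminescence reporting HLA-B protein level.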 Also: potency is read from the fitted curve at half-maximal effect. The procedure, abridged:
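HLA-B HiBiT myoblasts, IFN-b 4 ng/ml, dexamethasone-free medium; compounds 7-pt 1:4.3 titration, top 46 uM final; 24 h at 37 C; Nano-Glo HiBiT lytic reagent, 10 min RT, luminescence.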

A short description of assay [2]: qHTS for inhibitors of adenylyl cyclases using a fission yeast platform: a pilot screen against the NCATS LOPAC library (AID 1347410).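 Also: plate controls were DMSO vehicle for no effect and DPI positive control for full effect.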 The procedure, abridged: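 Read-out: fbp1-GFP fluorescence by laser scanning cytometry (488 nm laser), a gain of signal when AC/cAMP-PKA signalling is inhibited. Strain CHP2027 expressing AC9, GNAS and PDE4D2; compounds at up to 57 µM; 18 h, 30C.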

Assay [3] is described as follows: Validation qHTS assay for inhibitors of Activation Induced Cytidine Deaminase (AID): UDG Counterscreen signal (AID 1347427). Also: 0% is about no effect. The procedure, abridged:
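Fluorescence at 560 nm excitation, 665 nm emission reports UDG signal after 250 mM NaOH (2x) addition and 30 min. Enzymes (AID 1 uM, UDG 2 U/mL, at 4/3x) preincubated 10 min with compound, then 4 h with 4x 250 nM DJC20/DJC23 substrate at room temperature.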

A short description of assay [4]: Primary qHTS for inhibitors of La Crosse Virus (LACV) - induced cell death in SH-SY5Y cells (AID 1508616). Also: potency is read from the fitted curve at half-maximal effect. The procedure, abridged: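 Cytopathicity rescue screen: compounds pinned onto SH-SY5Y cells, which are then infected with LACV (MOI 0.01) and held 6 days at 37C. Percent activity is scaled between infected DMSO control and uninfected DMSO control.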
In assay [5] the target is Calcium and integrin-binding protein 1 (Homo sapiens) (UniProt Q99828). Nature of the assay: Validation qHTS for Identification of Calcium Integrin Binding protein 1 (CIB1) Competitor (AID 1508618). Also: % is scaled to controls: 0 for no effect and ±100 for the full control effect. The procedure, abridged: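 CIB1-GST (1 uM final) in 5 mM HEPES pH 7.4, 125 mM NaCl, 5 mM CaCl2, 0.01% Tween20 was preincubated 15 min at room temperature with compound (up to 114 uM), then FITC-alphaIIb peptide (100 nM) added for 15 min; fluorescence polarization read.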

Assay [6] in a line: Primary qHTS for small molecule stabilizers of the endoplasmic reticulum resident proteome: Secreted ER Calcium Modulated Protein (SERCaMP) assay (AID 1508630). Also: % is scaled to controls: 0 for no effect and ±100 for the full control effect. The procedure, abridged: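 The SH-SY5Y reporter protocol was run at 3 concentrations up to 38.3 uM (primary) or 11 concentrations (follow-up): 16 h compound, 100 nM thapsigargin for 4 h, then extracellular luciferase luminescence.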

A further assay deals with Papain (Carica papaya) (UniProt P00784). Nature of the assay: Primary qHTS assay for inhibitors of the protease papain (AID 1645873).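 Also: papain turnover of Z-FR-AMC read as the AMC fluorescence gain over 10 min; series mostly up to about 50 µM; % is scaled to controls: 0 for no effect and ±100 for the full control effect.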
Assay [7] deals with Single-stranded DNA cytosine deaminase (Homo sapiens) (UniProt Q9GZX7). Nature of the assay: Validation qHTS assay for inhibitors of Activation Induced Cytidine Deaminase (AID): AID signal (AID 1347429). Also: % is scaled to controls: 0 for no effect and ±100 for the full control effect. The procedure, abridged:
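AID+UDG coupled FRET deamination; cpds up to 114 uM final; DJC20/DJC23 substrate, 4 hr RT; NaOH stop, 30 min RT; read Ex 540/Em 590.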

Assay [8] in a line: Counterscreen qHTS for small molecule stabilizers of the endoplasmic reticulum resident proteome: GLuc-NoTag assay (AID 1508627).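 Also: series mostly up to about 76 µM; 0% = thapsigargin alone and -100% = DMSO vehicle control.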 The procedure, abridged:
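Secreted GLuc lacking the SERCaMP modification is measured in SH-SY5Y cells exposed to compound for 19 h and then to thapsigargin (100 nM, 4 h) to deplete ER calcium; hits retested at 11 concentrations, up to 76.6 uM.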

Assay [9] is described as follows: Confirmatory qHTS for small molecule stabilizers of the endoplasmic reticulum resident proteome: Secreted ER Calcium Modulated Protein (SERCaMP) assay (AID 1508628). Also: nearly all actives have a fitted effect of over 40% in size. Also: potency is read from the fitted curve at half-maximal effect. The procedure, abridged:
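GLuc-SERCaMP-expressing SH-SY5Y cells, pretreated 16 h with compound, are challenged with thapsigargin to empty ER calcium stores; after 4 h, coelenterazine is added directly to the medium and luminescence is imaged.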

Assay [10] in a line: Cell Viability qHTS for small molecule stabilizers of the endoplasmic reticulum resident proteome (AID 1508629).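 Also: compound exposure about 46 h in total before the viability read.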 Also: potency is read from the fitted curve at half-maximal effect. To be noted: cell viability counter-screen, 100 nM thapsigargin for final 4 h.
The target in assay [11] is Cytochrome P450 2C9 (Homo sapiens) (UniProt P11712). Nature of the assay: Cytochrome P450 family 2 subfamily C member 9 (CYP2C9) small molecule antagonists: luciferase biochemical (cell-free) qHTS assay (AID 1645842; active = well fitted curve in the direction sought with a large enough effect in the repeat runs; an effect the other way counts as inactive or inconclusive; also: series mostly up to about 57 µM; % is scaled to controls: 0 for no effect and ±100 for the full control effect; nearly all actives have a fitted effect of over 55% in size). The procedure, abridged: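 P450-Glo CYP2C9 system: proluciferin substrate with enzyme in mix containing 0.4% BSA, 10 min at room temperature, then NADPH regeneration solution added and incubated 1 h at 37C. Detection reagent stopped reaction; luminescence read after 20 min as RLU.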

“And” between values parts separate entries of the source, which are not always exact repeats. Equal values may be shown once. A number with no mark means an inactive call. Results filed as inconclusive are left out. The source made the active and inactive calls. Unless noted, calls follow the shape of the dose curve; as a rule, active = well fitted curve in the direction sought with a large enough effect; inconclusive = small, poorly fitted or top-dose-only effect, or another doubt; inactive = no such curve, though single readings can be large; an effect the other way counts as inactive or inconclusive.

Sequence of Calcium and integrin-binding protein 1 (Homo sapiens) (Q99828 whole entry, looked up): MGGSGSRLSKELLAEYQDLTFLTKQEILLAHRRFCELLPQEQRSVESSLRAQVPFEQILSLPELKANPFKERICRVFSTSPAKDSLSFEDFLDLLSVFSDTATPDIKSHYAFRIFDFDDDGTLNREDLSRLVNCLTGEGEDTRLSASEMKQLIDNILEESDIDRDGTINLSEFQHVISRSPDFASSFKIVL
Sequence of Single-stranded DNA cytosine deaminase (Homo sapiens) (Q9GZX7 whole entry, looked up): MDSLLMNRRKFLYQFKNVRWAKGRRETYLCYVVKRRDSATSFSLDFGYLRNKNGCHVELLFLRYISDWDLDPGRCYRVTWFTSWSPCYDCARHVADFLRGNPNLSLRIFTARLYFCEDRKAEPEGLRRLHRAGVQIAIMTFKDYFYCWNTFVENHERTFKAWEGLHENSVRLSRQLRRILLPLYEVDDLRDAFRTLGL
Sequence of Papain (Carica papaya) (P00784 whole entry, looked up): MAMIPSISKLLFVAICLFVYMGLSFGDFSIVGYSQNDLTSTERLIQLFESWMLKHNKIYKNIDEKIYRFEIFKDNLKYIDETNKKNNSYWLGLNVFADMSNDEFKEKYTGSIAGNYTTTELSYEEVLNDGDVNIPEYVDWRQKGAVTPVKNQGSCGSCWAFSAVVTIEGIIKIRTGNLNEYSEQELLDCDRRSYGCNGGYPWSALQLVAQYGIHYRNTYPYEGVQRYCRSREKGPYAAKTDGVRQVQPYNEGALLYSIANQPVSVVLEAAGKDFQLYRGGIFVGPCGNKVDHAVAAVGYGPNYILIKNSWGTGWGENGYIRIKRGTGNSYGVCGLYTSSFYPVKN
Sequence of Cytochrome P450 2C9 (Homo sapiens) (P11712 whole entry, looked up): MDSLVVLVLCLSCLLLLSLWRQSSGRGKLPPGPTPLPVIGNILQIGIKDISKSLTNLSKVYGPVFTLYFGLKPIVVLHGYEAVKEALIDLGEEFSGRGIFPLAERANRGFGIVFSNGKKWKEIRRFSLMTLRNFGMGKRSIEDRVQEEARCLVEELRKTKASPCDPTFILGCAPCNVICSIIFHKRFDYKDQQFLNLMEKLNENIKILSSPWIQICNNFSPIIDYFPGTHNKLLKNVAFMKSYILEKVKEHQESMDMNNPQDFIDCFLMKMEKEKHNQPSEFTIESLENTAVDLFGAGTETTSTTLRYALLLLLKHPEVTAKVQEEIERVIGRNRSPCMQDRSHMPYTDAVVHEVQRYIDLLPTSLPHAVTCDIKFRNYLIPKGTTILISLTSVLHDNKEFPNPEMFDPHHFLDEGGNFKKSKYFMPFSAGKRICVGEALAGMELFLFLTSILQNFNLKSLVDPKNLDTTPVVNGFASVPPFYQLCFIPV

On to `N[C@H](C(=O)O)c1cc(O)cc(O)c1`, for which the Potency entry (in [1]; in [3]; in assay [4]; in [5]; in assay [6]; in the assay with Papain (Carica papaya)) was “inactive” throughout. Further, the compound was classed as inactive in assay [2].

Take `N[C@@H](Cc1c[nH]c2ccccc12)C(=O)O`: the Potency result (in assay [1]; in [3]; in assay [4]; in assay [5]; with Papain (Carica papaya)) was “inactive” each time. The result in [2] was inactive.

Regarding `NC/C=C\C(=O)O`, the Potency result (in assay [1]; in assay [3]; in assay [4]; in assay [5]; in assay [6]; in the assay with Papain (Carica papaya)) was “inactive” each time. Moreover, the result in assay [2] was inactive.

For the compound `Nc1ccc(-c2nc3ccc(-c4nc5ccc(N)cc5[nH]4)cc3[nH]2)cc1`, the Potency result in assay [1], in assay [7] and in [6] was “inactive” each time. Besides, the outcome in assay [2] was inactive.

For `CC[n+]1c(/C=C/C=C2/N(C)c3ccccc3C2(C)C)sc2ccccc21`, in assay [1], the Potency was 5.01 µM (active). Besides, in [2], the compound was called inactive. Also, the Potency entry (in assay [3]; in assay [5]; in the assay with Papain (Carica papaya)) was “inactive” in each case.

`C=CCN1CCc2c(cc(O)c(O)c2Cl)C(c2ccccc2)C1` (stereo not given): the Potency result (in assay [1]; in assay [3]; in assay [4]; in [5]; in assay [6]; in the assay with Papain (Carica papaya)) was “inactive” in each case. Further, the compound was classed as inactive in [2].

As for `CCCCCCCC/C=C\CCCCCCCC(=O)NCCc1ccc(O)c(O)c1`, the compound was classed as inactive in assay [2]. The Potency result (in [3]; in [7]; in assay [5]; in assay [8]; with Papain (Carica papaya)) was “inactive” each time. Further, the Potency in [4] is 2.82 µM (active); in assay [9], 5.01 µM (active); in assay [10], 3.98 µM (active) and 7.08 µM (active).

Turning to `Nc1ccc(-c2ccc3ccccc3n2)cc1`, the Potency entry in assay [1], in assay [7], in [4], in assay [5] and in assay [8] was “inactive” in each case. In addition, the compound was called inactive in assay [2]. The max response in assay [10] was -7.29%.

On to `c1ccc(C2CN3CCSC3=N2)cc1` (stereo not given), for which the Potency entry (in [1]; in [3]; in [4]; in [5]; with Papain (Carica papaya)) was “inactive” throughout. Moreover, the outcome in assay [2] was inactive.

As to `N=C(N)c1ccc(OCCCCCOc2ccc(C(=N)N)cc2)cc1` (tested in a mixture with another compound), the Potency entry (in [6]; with Papain (Carica papaya)) was “inactive” in each case.

For `CC(C)NC[C@H](O)COc1cccc2ccccc12`, the Potency entry (in assay [4]; in assay [5]; in [6]; in the assay with Papain (Carica papaya)) was “inactive” throughout. For the same compound, in assay [11], the result was inactive.

As to `Clc1nccc2c1ccc1ccccc12`, the result in assay [2] was inactive. The Potency result (in assay [3]; in [4]; in assay [6]; with Papain (Carica papaya)) was “inactive” in each case.

With `CCCCCCCCCCCCCCCCCCOC[C@H](COP(=O)([O-])OCC[N+](C)(C)C)OC`, the Potency entry (in [3]; in assay [7]; in [5]; in [6]; with Papain (Carica papaya)) was “inactive” throughout.

In the case of `N#Cc1cc([N+](=O)[O-])c2sc(C(N)=O)[n+]([O-])c2c1`, in assay [2], the compound was classed as inactive. For the same compound, the Potency result (in assay [3]; in assay [7]; in assay [5]; in assay [8]; in assay [9]; in the assay with Papain (Carica papaya)) was “inactive” each time.

Regarding `CC(=O)SC1CC2=CC(=O)CC[C@]2(C)C2CC[C@@]3(C)C(CC[C@@]34CCC(=O)O4)C12` (stereo not given in full), the compound was classed as inactive in assay [2]. For the same compound, the Potency entry (in assay [3]; in assay [7]; in assay [4]; in assay [5]; in the assay with Papain (Carica papaya)) was “inactive” throughout.

As to `COc1cc([C@@H]2c3cc4c(cc3[C@H](O)C3COC(=O)[C@@H]32)OCO4)cc(OC)c1OC` (stereo not given in full), the call in assay [2] was inactive. The Potency result (in assay [3]; in [7]; in [4]; in assay [5]; in assay [6]; with Papain (Carica papaya)) was “inactive” throughout.
